Results taken from PubChem BioAssay (NCATS).
Results filed as inconclusive are left out. Active and inactive are the calls of the source. Unless noted, calls come from the whole dose curve; as a rule, active = well fitted curve in the direction sought with a large enough effect; inconclusive = small, poorly fitted or top-dose-only effect, or another doubt; inactive = no such curve, though single readings can be large; an effect the other way counts as inactive or inconclusive.

How the values were obtained:
[1] = AP1 Signaling Pathway (AID 357; active = well fitted curve in either direction with a large enough effect, not every such curve was filed as active;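 note: ME-180 reporter cells stimulated with EGF at its EC50 level; % is set by controls: 0 for no effect and ±100 for the full control effect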); conditions: ME-180 AP-1-bla reporter, EGF-induced, beta-lactamase ratio, 5 h; at 7.69 µM (top of the series) unless noted
Summary of the method: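 Modulation of EGF-driven AP-1 transcription was assessed with a beta-lactamase reporter in ME-180 cells. Compound and EC50 EGF were co-incubated 5 hours at 37 °C before 2.5-hour CCF4 loading at room temperature and dual-emission reading.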

[2] = NFAT Signaling Pathway (AID 444; active = well fitted curve in either direction with a large enough effect, not every such curve was filed as active;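 note: carbachol stimulus at about its EC50 of 1 µM final; % is set by controls: 0 for no effect and ±100 for the full control effect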); conditions: Jurkat NFAT-bla M1, carbachol, beta-lactamase ratio, 5 h; at 7.69 µM (top of the series) unless noted
Summary of the method: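 Jurkat cells with NFAT-driven β-lactamase reporter and co-expressed M1 receptor, stimulated with carbachol (final 1 uM, ~EC50), compound titration, 5 h at 37 °C. CCF4 loaded 1 h at RT; 460/530 nm ratio gave %activity and AC50.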

[3] = Stat Signaling Pathway (AID 446; active = well fitted curve in either direction with a large enough effect, not every such curve was filed as active;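 note: ME-180 cervical cancer cells given 40 pM IL-6 alongside compound; SIE-controlled beta-lactamase reporter measured as 460/530 nm FRET emission ratio; % is set by controls: 0 for no effect and ±100 for the full control effect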); conditions: ME-180 SIE beta-lactamase reporter, IL-6 stimulated, 5 h; at 7.69 µM (top of the series) unless noted
Summary of the method: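 ME-180 cells carrying a SIE-driven beta-lactamase reporter are stimulated with 40 pM IL-6 for 5 h at 37C in the presence of compound. The 460/530 nm FRET substrate ratio is read after 2.5 h at RT. Data are normalised to 300 pM IL-6 and to 125 nM JAK inhibitor controls.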

[4] = molecular target: Glucocorticoid receptor (Homo sapiens) (UniProt P04150); test: GR-EFC Redistribution (AID 451; calls by dose curve; note: potency is the fitted concentration of half-maximal effect); conditions: CHO-K1 GR-EFC translocation, beta-gal luminescence, 2 h
Summary of the method: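 CHO-K1 cells expressing nuclear EA and GR-ED fragments of b-gal; compounds titrated up to 46 uM final, 2 h at 37 C. GR nuclear translocation read as complemented b-gal luminescence after 1 h RT detection.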

[5] = molecular target: Mitogen-activated protein kinase 10 (Mus musculus) (UniProt Q61831); test: JNK3 AlphaScreen Assay (AID 530; active = well fitted curve in either direction with a large enough effect, not every such curve was filed as active;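 note: kinase came from lysate of stimulated human HepG2 cells; signal reports phosphorylation of biotinylated GST-cJun 1-79 at Ser73 with 10 µM ATP; % is set by controls: 0 for no effect and ±100 for the full control effect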)
Summary of the method: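 Pre-activated (IL-1β/TNFα) JNK3 in HepG2 lysates phosphorylates biotin-GST-cJun(1-79), 10 uM ATP; anti-phospho-cJun(Ser73) AlphaScreen read at room temperature, pH 7.6 Tris buffer. Compounds pre-incubated 15 min as titrations.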

[6] = molecular target: 3',5'-cyclic-AMP phosphodiesterase 4B (Homo sapiens) (UniProt Q07343); test: qHTS Assay for Inhibitors of PDE-IV (AID 607; active = well fitted activation curve with a large enough effect in the main read-out, with a control signal flat, not every such curve was filed as active; note: % of control where 0% means no effect)
3',5'-cyclic-AMP phosphodiesterase 4B (Homo sapiens), sequence (Q07343 whole entry, looked up): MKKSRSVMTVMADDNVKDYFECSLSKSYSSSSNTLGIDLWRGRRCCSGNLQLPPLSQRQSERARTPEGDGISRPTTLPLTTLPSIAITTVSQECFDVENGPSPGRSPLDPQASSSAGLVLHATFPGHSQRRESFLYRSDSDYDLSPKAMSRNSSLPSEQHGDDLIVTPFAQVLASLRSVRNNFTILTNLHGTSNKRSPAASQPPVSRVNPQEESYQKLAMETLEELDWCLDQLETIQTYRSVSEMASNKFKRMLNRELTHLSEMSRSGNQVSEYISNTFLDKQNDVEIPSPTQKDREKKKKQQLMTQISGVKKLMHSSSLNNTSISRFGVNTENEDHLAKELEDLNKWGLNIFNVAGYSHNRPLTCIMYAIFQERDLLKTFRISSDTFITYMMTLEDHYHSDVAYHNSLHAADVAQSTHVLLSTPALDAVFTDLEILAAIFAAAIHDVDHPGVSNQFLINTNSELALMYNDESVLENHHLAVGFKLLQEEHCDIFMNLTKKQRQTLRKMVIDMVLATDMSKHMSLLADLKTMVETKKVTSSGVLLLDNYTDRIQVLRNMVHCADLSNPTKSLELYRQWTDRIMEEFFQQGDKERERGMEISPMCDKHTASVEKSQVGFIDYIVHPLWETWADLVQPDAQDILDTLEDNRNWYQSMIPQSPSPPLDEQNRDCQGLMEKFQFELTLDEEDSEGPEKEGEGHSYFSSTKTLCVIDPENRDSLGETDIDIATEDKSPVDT
Summary of the method: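 HEK293 ACTOne cells with CNG channel (1000/well), endogenous PDE4; membrane potential dye, compounds up to 22.9 uM final. Fluorescence Ex 535/Em 590; RO 20-1724 (100 uM final) as reference.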

[7] = molecular target: Guanine nucleotide-binding protein G(i) subunit alpha-1 (Homo sapiens) (UniProt P63096); test: qHTS Assay for Inhibitors of RGS12 GoLoco Motif Activity (Green Fluorophore) (AID 879);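 note: 0% = labeled peptide with Gαi1 and full inhibition = labeled peptide alone without protein; negative values mean loss of peptide binding seen as reduced polarization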
Guanine nucleotide-binding protein G(i) subunit alpha-1 (Homo sapiens), sequence (P63096 whole entry, looked up): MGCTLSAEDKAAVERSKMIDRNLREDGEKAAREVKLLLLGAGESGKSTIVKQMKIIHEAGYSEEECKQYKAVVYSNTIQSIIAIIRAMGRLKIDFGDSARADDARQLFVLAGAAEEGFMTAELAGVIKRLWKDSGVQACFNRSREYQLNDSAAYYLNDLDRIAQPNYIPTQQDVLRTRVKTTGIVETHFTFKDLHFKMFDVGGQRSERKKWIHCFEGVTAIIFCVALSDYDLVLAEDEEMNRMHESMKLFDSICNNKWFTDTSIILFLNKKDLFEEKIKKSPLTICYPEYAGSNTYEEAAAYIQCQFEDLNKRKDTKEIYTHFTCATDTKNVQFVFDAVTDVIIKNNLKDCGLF
Summary of the method: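 Fluorescence polarization assay: 50 nM Gαi1 with 10 nM FITC-labeled RGS12 GoLoco peptide in 10 mM Tris pH 7.5, 150 mM NaCl, 0.1 mM GDP, 0.05% NP40, 10 min at room temperature with compound.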

[8] = qHTS Assay for Identification of Small Molecule Agonists for Thrombopoietin (TPO) Signaling Pathway (AID 917); note: % is set by controls: 0 for no effect and ±100 for the full control effect
Summary of the method: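 Murine Ba/F3 cells stably expressing human TPO receptor and a Glycoprotein IIb promoter–luciferase reporter were IL-3-starved overnight, then treated with compounds plus TPO (26 pM final, its EC50) for 24 hrs at 37 C; luminescence was read.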

[9] = molecular target: Muscarinic acetylcholine receptor M1 (Rattus norvegicus) (UniProt P08482); test: qHTS Assay for Antagonists of Acetylcholine Muscarinic M1 Receptor: Kinetic Measurement of Intracellular Calcium Response (AID 943); note: nearly all actives have a fitted effect of over 75% in size
Muscarinic acetylcholine receptor M1 (Rattus norvegicus), sequence (P08482 whole entry, looked up): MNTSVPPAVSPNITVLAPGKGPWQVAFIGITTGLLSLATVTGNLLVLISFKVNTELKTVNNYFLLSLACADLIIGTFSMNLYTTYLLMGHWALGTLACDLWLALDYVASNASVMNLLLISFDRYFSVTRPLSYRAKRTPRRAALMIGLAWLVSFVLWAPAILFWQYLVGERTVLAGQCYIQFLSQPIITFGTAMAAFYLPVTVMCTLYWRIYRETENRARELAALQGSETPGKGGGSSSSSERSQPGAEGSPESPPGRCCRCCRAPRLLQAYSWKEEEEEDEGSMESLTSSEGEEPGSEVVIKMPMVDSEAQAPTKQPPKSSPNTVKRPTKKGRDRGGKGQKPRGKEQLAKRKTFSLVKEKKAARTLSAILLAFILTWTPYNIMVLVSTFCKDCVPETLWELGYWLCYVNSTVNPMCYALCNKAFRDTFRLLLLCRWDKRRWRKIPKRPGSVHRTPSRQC
Summary of the method: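 CHO cells expressing rat M1 receptor, Fluo-4 loaded, preincubated 10 min with compound, then stimulated with EC80 carbachol (100 nM final). Kinetic calcium fluorescence over 4 min; response taken as peak over basal signal.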

[10] = molecular target: Muscarinic acetylcholine receptor M1 (Rattus norvegicus) (UniProt P08482); test: qHTS Assay for Antagonists of Acetylcholine Muscarinic M1 Receptor: Measurement of IP-One Response (AID 944); note: nearly all actives have a fitted effect of over 75% in size
Summary of the method: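 CHO cells stably expressing rat M1, pretreated 10 min with compound, then stimulated 30 min with carbachol at EC80 (200 nM) in LiCl-containing buffer pH 7.4; IP1 accumulation read by HTRF competition (665/620 nm).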

[11] = molecular target: Pyruvate kinase (Leishmania mexicana) (UniProt Q27686); test: qHTS Validation Assay for Inhibitors of Leishmania Mexicana Pyruvate Kinase (AID 945);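 note: 0% = DMSO only neutral control wells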
Summary of the method: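 Read-out: luminescence from PKLight stop/detection reagent, data normalized to DMSO. Reaction: 0.2 nM E451W LmPYK, 0.5 mM PEP, 0.1 mM ADP, pH 7.2, 1 h room temperature.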

[12] = molecular target: Pyruvate kinase PKM (Homo sapiens) (UniProt P14618); test: qHTS Assay for Activators of Human Muscle Pyruvate Kinase (AID 954; active = well fitted curve in the direction sought with a large enough effect, not every such curve was filed as active;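 note: 0% = uninhibited enzyme and -100% = no enzyme or full thiadiazolimine inhibition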)
Pyruvate kinase PKM (Homo sapiens), sequence (P14618 whole entry, looked up): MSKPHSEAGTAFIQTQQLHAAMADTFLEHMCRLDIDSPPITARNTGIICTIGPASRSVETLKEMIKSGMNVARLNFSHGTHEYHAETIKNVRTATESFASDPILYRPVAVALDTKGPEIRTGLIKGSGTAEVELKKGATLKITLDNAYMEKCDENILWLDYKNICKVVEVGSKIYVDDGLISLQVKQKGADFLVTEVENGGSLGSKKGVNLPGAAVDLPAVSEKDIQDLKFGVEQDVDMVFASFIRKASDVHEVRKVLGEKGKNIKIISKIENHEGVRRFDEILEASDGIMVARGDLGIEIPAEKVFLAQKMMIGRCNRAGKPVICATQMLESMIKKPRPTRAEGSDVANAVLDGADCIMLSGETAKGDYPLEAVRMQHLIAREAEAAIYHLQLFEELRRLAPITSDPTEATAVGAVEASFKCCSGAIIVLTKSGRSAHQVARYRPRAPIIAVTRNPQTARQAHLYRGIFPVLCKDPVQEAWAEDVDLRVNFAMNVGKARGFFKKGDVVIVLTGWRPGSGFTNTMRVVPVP
Summary of the method: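 Purified human PKM2 (0.1 nM) with 0.5 mM PEP (Km) and 0.1 mM ADP in 50 mM imidazole pH 7.2, KCl, MgCl2, 1 h at room temperature; ATP formed read by coupled luciferase luminescence. Normalized to no-enzyme/110 uM thiadiazolimine inhibition; 0.3 nM enzyme column for activation.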

[13] = molecular target: alpha-glucosidase (Oryza sativa, rice) (UniProt Q653V4); test: Counterscreen for Glucocerebrosidase Inhibitors: qHTS Assay for Rice alpha-Glucosidase at pH 5.0 (AID 997);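 note: 0% = full activity with enzyme and -100% = basal without enzyme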
Summary of the method: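 Rice alpha-glucosidase (4 nM final) with 400 uM 4-methylumbelliferyl-alpha-D-glucopyranoside in citrate buffer pH 5.0, 20 min at room temperature, stopped at pH 10; fluorescence 365/440 nm, compounds 0.7 nM–77 uM, AC50 from Hill fits.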

[14] = molecular target: DNA repair nuclease/redox regulator APEX1 (Homo sapiens) (UniProt P27695); test: qHTS Validation Assay for Inhibitors of the Human Apurinic/apyrimidinic Endonuclease 1 (APE1) (AID 1705)
DNA repair nuclease/redox regulator APEX1 (Homo sapiens), sequence (P27695 whole entry, looked up): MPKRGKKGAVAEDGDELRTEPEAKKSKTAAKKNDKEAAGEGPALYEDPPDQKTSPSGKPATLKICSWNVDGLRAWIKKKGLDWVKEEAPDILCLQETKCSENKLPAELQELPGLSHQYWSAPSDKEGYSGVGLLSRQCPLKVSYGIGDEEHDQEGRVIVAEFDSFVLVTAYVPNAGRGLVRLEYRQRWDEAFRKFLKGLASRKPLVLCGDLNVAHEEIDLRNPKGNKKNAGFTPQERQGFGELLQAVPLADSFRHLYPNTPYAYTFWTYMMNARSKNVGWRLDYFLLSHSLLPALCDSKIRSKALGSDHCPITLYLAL
Summary of the method: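 Human APE1 was preincubated with compound for 15 min at room temperature, then 50 nM (final) THF-abasic double-stranded DNA substrate bearing 5'-TAMRA and 3'-BHQ-2 was added. Incision-driven fluorescence rise (ex 525/em 598 nm) was read kinetically.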

[15] = Counterscreen for APE1 Inhibitors: Fluorescent Dye Displacement Validation Assay (AID 1707);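 note: plate controls were ThO with dsDNA and no compound for no effect and ThO without dsDNA for full effect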
Summary of the method: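 Thiazole Orange (250 nM) bound to 50 nM TAMRA-labelled dsDNA with tetrahydrofuran abasic site; displacement by DNA-binding compounds lowers fluorescence. Buffer 50 mM Tris-HCl pH 7.5, 50 mM NaCl, 2 mM MgCl2, 0.01% Tween-20; endpoint read at 480/540 nm.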

[16] = molecular target: Endonuclease 4 (Escherichia coli (strain K12)) (UniProt P0A6C1); test: Counterscreen for APE1 Inhibitors: qHTS Validation Assay for Inhibitors of Endonuclease IV (AID 1708); note: % is set by controls: 0 for no effect and ±100 for the full control effect
Summary of the method: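 E. coli EndoIV at 2 nM final, preincubated 15 min at room temperature with compound, then 50 nM TAMRA/BHQ-2 THF abasic-site duplex added. Buffer: 50 mM Tris-HCl pH 7.5, 50 mM NaCl, 2 mM MgCl2, 1 mM DTT, 0.01% Tween-20. Kinetic fluorescence increase, third minus first read.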

[17] = qHTS for differential inhibitors of proliferation of Plasmodium falciparum line D10 (AID 1877);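 note: parasites grown with compound for 72 h before DNA staining; plate controls were vehicle wells for no effect and reference inhibitor wells for full effect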
[18] = qHTS for differential inhibitors of proliferation of Plasmodium falciparum line Dd2 (AID 1882); conditions: Potency: Plasmodium falciparum Dd2 proliferation inhibition;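 note: plate controls were DMSO vehicle for no effect and 0.29 µM artemisinin for full effect; nearly all actives have a fitted effect of over 65% in size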
Summary of the method: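 Dd2-infected erythrocytes (0.3% parasitemia, 2.5% hematocrit final) incubated with compound 72 h at 37 C, 5% CO2; lysed with saponin/Triton buffer containing SYBR Green I, incubated overnight in the dark, then read by fluorescence (485/535 nm). Normalized to 0.29 uM artemisinin and DMSO.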

[19] = molecular target: Ferritin light chain (Equus caballus) (UniProt P02791); test: qHTS Validation Assay for Identification of Novel General Anesthetics (AID 2323); note: % is set by controls: 0 for no effect and ±100 for the full control effect
Ferritin light chain (Equus caballus), sequence (P02791 2-175 limits assumed): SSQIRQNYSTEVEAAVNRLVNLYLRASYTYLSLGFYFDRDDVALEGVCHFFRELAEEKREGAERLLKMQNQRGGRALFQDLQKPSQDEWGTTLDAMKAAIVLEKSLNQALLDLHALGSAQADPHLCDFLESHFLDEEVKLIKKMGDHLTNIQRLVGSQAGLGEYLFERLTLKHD
Summary of the method: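 Competitive displacement of profluorescent 1-aminoanthracene (1-AMA, 50% saturated solution in PBS) from 10 uM horse-spleen apoferritin. Compounds incubated 10 min at room temperature; fluorescence read at 380 nm excitation/535 nm emission, normalized to free 1-AMA and complex, fitted with four-parameter Hill equation.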

[20] = molecular target: ATP-dependent DNA helicase Q1 (Homo sapiens) (UniProt P46063); test: qHTS Validation Assay for Inhibitors of RecQ-Like Dna Helicase 1 (RECQ1) (AID 2353);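 note: plate controls were DMSO vehicle for no effect and enzyme-free control for full effect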
ATP-dependent DNA helicase Q1 (Homo sapiens), sequence (P46063 whole entry, looked up): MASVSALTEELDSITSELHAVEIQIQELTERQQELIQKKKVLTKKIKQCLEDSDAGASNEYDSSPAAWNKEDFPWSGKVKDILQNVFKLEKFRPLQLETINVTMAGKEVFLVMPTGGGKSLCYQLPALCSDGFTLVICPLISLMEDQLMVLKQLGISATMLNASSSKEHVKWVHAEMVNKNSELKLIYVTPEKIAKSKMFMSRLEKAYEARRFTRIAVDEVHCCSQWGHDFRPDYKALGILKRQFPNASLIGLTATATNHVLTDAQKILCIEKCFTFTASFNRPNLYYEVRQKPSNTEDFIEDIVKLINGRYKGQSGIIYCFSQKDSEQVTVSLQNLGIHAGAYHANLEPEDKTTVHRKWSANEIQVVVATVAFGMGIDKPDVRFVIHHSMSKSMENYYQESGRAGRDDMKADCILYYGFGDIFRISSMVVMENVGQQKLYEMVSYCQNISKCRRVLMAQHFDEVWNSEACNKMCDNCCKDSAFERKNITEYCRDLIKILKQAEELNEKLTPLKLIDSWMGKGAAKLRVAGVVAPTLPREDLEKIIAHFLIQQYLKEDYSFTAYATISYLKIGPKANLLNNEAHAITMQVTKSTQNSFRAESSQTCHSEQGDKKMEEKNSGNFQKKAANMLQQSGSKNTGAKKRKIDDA
Summary of the method: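 50 nM RECQ1T1 preincubated 15 min with compound in Tris pH 8.0 buffer with MgCl2, DTT, Tween-20 and 2.5 ug/ml poly(dI-dC); started with 200 nM TAMRA/BHQ-2 forked duplex and 2 mM ATP. Unwinding read as fluorescence (525/598 nm), two reads 2 h apart.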

[21] = Validation screen for small molecules that induce DNA re-replication in MCF 10A normal breast cells (AID 463097); note: 0% is about no effect; nearly all actives have a fitted effect of over 60% in size
Summary of the method: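 Readout: Hoechst nuclear fluorescence intensity, 405 ex / 500-530 em, by scanning plate imager; re-replication scored as increase in nuclei with elevated DNA content. Cells exposed to compound 48 hr, 37 C, 5% CO2 beforehand.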

[22] = Quantitative high throughput screen for delayed death inhibitors of the malarial parasite plastid, 48 hour incubation (AID 488752); note: % is set by controls: 0 for no effect and ±100 for the full control effect; nearly all actives have a fitted effect of over 65% in size
Summary of the method: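 Erythrocytes infected with firefly luciferase-expressing P. falciparum (2% hematocrit, 0.1% parasitemia) cultured with compound for 48 h at 37 C, 5% CO2, in RPMI 1640/0.5% Albumax. Growth inhibition read as loss of luminescence.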

[23] = molecular target: Transient receptor potential cation channel subfamily V member 1 (Homo sapiens) (UniProt Q8NER1); test: HTS Assay for Compounds that Act as Enhancers of the Vanilloid Receptor 1 (AID 488979); note: 0% is about no effect
Transient receptor potential cation channel subfamily V member 1 (Homo sapiens), sequence (Q8NER1 whole entry, looked up): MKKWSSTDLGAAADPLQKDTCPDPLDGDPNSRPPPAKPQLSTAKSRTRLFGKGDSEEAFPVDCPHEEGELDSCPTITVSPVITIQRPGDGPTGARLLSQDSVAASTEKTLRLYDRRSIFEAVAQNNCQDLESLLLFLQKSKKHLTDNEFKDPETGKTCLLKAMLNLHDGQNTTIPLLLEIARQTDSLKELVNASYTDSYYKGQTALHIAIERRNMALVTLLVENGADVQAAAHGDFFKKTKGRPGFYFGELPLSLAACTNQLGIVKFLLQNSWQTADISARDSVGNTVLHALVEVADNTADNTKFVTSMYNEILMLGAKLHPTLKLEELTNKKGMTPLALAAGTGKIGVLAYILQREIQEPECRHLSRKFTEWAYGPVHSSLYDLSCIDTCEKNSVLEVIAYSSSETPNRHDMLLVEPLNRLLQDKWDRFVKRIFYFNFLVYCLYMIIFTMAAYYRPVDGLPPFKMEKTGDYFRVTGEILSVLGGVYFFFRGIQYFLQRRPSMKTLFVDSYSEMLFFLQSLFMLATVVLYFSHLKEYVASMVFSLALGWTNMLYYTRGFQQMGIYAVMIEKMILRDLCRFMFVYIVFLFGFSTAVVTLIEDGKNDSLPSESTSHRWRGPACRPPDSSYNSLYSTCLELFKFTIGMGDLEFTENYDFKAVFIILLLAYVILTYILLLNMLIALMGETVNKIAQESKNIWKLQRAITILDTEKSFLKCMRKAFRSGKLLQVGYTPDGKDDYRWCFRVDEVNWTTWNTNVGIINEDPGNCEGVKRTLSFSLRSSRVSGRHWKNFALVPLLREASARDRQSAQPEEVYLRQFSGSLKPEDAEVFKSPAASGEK
Summary of the method: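 TRPV1 cells loaded with Fluo-8 calcium dye; compound added and Ca2+ signal (ex 480/em 520 nm) followed 3 min, then capsaicin at EC20 added and read 2 more min to detect enhancement.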

[24] = molecular target: Thyrotropin receptor (Homo sapiens) (UniProt P16473); test: qHTS Assay for Antagonists of the Thyroid Stimulating Hormone Receptor (AID 488980); note: 0% is about no effect
Thyrotropin receptor (Homo sapiens), sequence (P16473 whole entry, looked up): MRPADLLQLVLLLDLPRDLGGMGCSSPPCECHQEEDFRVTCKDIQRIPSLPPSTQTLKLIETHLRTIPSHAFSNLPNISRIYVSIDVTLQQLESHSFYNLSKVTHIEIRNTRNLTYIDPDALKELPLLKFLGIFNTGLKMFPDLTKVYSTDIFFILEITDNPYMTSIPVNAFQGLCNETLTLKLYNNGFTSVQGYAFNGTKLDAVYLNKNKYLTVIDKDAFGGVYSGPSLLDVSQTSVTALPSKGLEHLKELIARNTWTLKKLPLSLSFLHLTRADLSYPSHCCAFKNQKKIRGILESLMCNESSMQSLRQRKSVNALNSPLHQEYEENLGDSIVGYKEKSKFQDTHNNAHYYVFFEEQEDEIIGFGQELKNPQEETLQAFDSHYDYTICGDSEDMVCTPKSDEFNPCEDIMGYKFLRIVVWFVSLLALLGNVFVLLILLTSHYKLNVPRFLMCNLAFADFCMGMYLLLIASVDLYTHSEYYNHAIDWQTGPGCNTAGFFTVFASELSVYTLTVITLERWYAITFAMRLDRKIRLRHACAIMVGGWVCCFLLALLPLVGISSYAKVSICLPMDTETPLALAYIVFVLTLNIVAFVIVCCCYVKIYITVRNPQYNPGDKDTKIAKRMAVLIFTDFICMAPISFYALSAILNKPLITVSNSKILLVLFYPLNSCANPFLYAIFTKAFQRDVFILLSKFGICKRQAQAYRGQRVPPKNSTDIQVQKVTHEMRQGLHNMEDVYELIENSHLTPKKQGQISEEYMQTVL
Summary of the method: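 HEK293 cells transfected with human TSHR, suspended in HEPES-buffered HBSS with 70 uM RO 20-1724, were treated with compounds plus TSH at EC80 (4 nM final). cAMP was measured by competitive HTRF (cryptate anti-cAMP antibody, cAMP-d2 acceptor).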

[25] = molecular target: Thyrotropin-releasing hormone receptor (Homo sapiens) (UniProt P34981); test: qHTS for Small Molecule Agonists and Allosteric Enhancers of Human TRH Receptor: Validation Screen for Agonists (AID 493127;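 active = calcium activation more than 3 SD above the typical response in the agonist read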; note: 0% is about no effect); conditions: TRH receptor agonist cell assay; at 2 µM; active compounds read high
Summary of the method: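 TRHR cells loaded with fluo-8 calcium dye; FDSS kinetic fluorescence (Ex 480/Em 530) read at 1 s/cycle after 23 nL compound addition. Agonist-mode calcium response recorded before the 10 nM TRH (EC20) addition.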

[26] = molecular target: Galactokinase (Homo sapiens) (UniProt P51570); test: qHTS Validation Assay for Inhibitors of Human Galactokinase (GALK) (AID 493189); note: 0% is about no effect
Summary of the method: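 GALK (5 nM) with 35 uM ATP and 100 uM galactose in HEPES pH8.0, MgCl2, NaCl, DTT, BSA; 1 h at room temperature. Residual ATP read by Kinase-Glo Plus luminescence after 10 min.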

[27] = Validation screen for small molecules that induce DNA re-replication in SW480 colon adenocarcinoma cells (AID 504364); note: 0% is about no effect
Summary of the method: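 SW480 cells (250/well) exposed 48 h at 37 C, 5% CO2, then Hoechst-stained 40 min. Nuclear DNA content imaged by fluorescence scanning (405 nm excitation, 500-530 nm emission); re-replication scored as increased nuclei with elevated intensity.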

[28] = molecular target: Voltage-gated inwardly rectifying potassium channel KCNH2 (Homo sapiens) (UniProt Q12809); test: qHTS Assay for Small Molecule Inhibitors of the Human hERG Channel Activity (AID 588834);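 note: top concentration of the series differs between compounds; % is set by controls: 0 for no effect and ±100 for the full control effect; lower thallium flux fluorescence means stronger hERG block; nearly all actives have a fitted effect of over 50% in size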
Summary of the method: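 U2OS cells transduced with hERG via BacMam (MOI ~100), plated 2000/well, loaded with FluxOR thallium dye, compound ~10 min, then stimulation buffer; fluorescence decrease read kinetically; AC50 from Hill fits.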

COc1ccc2c(c1)c(CC(=O)O)c(C)n2Cc1ccc(F)cc1
inactive: activity change, negative = inhibition [1] 1.56% [at 38 µM] | activity change, negative = inhibition [2] 6.06% [at 38 µM] | activity, negative = inhibition [3] 11.9% [at 38 µM] | Potency [4] > 46 µM | outcome [5] | Potency [6] | outcome [7] | outcome [8] | Potency [9] | Potency [10] | Potency [11] | outcome [12] | outcome [13] | Potency [14] | Potency [15] | outcome [16] | Potency [17] | Potency [18] | outcome [19] | Potency [20] | outcome [21] | Potency [22] | outcome [23] | outcome [24] | activation [25] 1.38% | outcome [26] | outcome [27] | Potency [28]
